Assay results as given in PubChem BioAssay AID1159580 (chemical genetic matrix, 2015).
“And” between values parts separate entries of the source, which are not always exact repeats. Equal values may be shown once. Out of some 5,500 compounds screened, about 2,000 (36%) were called active. Another 18% or so got no clear call; they are omitted. Cut-off read from the data, not from the text of the source: active = normalized growth mostly below about 0.91 (no sharp cut-off); inconclusive = no clear call, values can overlap the other calls; inactive = mostly above about 0.92. This is one part of the list.

Test: chemical genetic growth profiling, strain panel (AID 1159580);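 note: tested at 20 µM; growth read once vehicle control cultures reached saturation at 30 °C; 1 = growth at the plate median or of vehicle wells; lower values mean less growth of the strain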
Details: S. cerevisiae deletion strains, growth OD
[1] = locus YDR150W, strain NUM1, active compounds read low
[2] = locus YMR307W, strain GAS1, active compounds read low
[3] = locus YPL055C, strain LGE1, active compounds read low
[4] = locus YPL241C, strain CIN2, active compounds read low
[5] = locus YAL040C, strain CLN3, active compounds read low
[6] = locus YCL061C, strain MRC1 (second series), active compounds read low
[7] = locus YDR363W, strain ESC2, active compounds read low
[8] = locus YER002W, strain NOP16, active compounds read low
[9] = locus YNL175C, strain NOP13, active compounds read low
[10] = locus YNL197C, strain WHI3, active compounds read low
[11] = locus YNL224C, strain SQS1, active compounds read low
[12] = locus YNL322C, strain KRE1, active compounds read low
[13] = locus YOR083W, strain WHI5 (second series), active compounds read low

Measured: normalized growth

CC(=O)OCC(=O)[C@@]1(O)CCC2C3CCC4=CC(=O)CC[C@]4(C)C3[C@@H](O)C[C@@]21C (stereo not given in full)
inactive: locus YAL013W, strain DEP1, active compounds read low 1.01 | locus YAL021C, strain ccr4, active compounds read low 1.03 | locus YAL026C, strain drs2, active compounds read low 1.02 | locus YAL030W, strain snc1, active compounds read low 1.04 | locus YBL061C, strain skt5, active compounds read low 1.03 | locus YBR009C, strain hhf1, active compounds read low 0.99 | locus YBR021W, strain FUR4, active compounds read low 0.999 | locus YBR023C, strain chs3, active compounds read low 1.02 | locus YBR171W, strain sec66, active compounds read low 1.04 | locus YBR229C, strain ROT2, active compounds read low 1 | locus YBR231C, strain swc5, active compounds read low 0.999 | locus YBR279W, strain paf1, active compounds read low 1.01 | locus YCL011C, strain gbp2, active compounds read low 1.01 | locus YCL016C, strain dcc1, active compounds read low 1.04 | locus YCL029C, strain bik1, active compounds read low 1 | locus YCL069W, strain vba3, active compounds read low 1 | locus YCR088W, strain abp1, active compounds read low 1.02 | locus YDL005C, strain med2, active compounds read low 1.01 | locus YDL035C, strain GPR1, active compounds read low 1.01 | locus YDL040C, strain nat1, active compounds read low 1.01 | locus YDL074C, strain BRE1, active compounds read low 1.01 | locus YDL101C, strain DUN1, active compounds read low 1.01 | locus YDL134C, strain PPH21, active compounds read low 1.01 | locus YDL185W, strain tfp1, active compounds read low 1.01 | locus YDL192W, strain arf1, active compounds read low 1 | locus YDR001C, strain nth1, active compounds read low 1.01 | locus YDR069C, strain doa4, active compounds read low 1.04 | locus YDR101C, strain arx1, active compounds read low 0.994 | locus YDR137W, strain rgp1, active compounds read low 1.05 | [1] 1.01 | locus YDR159W, strain sac3, active compounds read low 0.997 | locus YDR162C, strain NBP2, active compounds read low 1.01 | locus YDR195W, strain ref2 1.02 | locus YDR297W, strain sur2, active compounds read low 0.997 | locus YDR318W, strain mcm21, active compounds read low 0.998 | locus YDR334W, strain swr1, active compounds read low 1.01 | locus YDR335W, strain msn5, active compounds read low 1.02 | locus YDR388W, active compounds read low 1 | locus YDR392W, strain spt3, active compounds read low 1.04 | locus YDR502C, strain sam2, active compounds read low 0.996 | locus YEL003W, strain gim4, active compounds read low 1.01 | locus YEL037C, strain rad23, active compounds read low 1.02 | locus YEL061C, strain CIN8 (second series), active compounds read low 1.01 | locus YEL061C, strain CIN8, active compounds read low 1.01 | locus YER015W, strain faa2, active compounds read low 1.01 | locus YER016W, strain bim1, active compounds read low 1.05 | locus YER110C, active compounds read low 0.998 | locus YER111C, strain swi4, active compounds read low 1.01 | locus YER155C, strain BEM2 (second series), active compounds read low 1.02 | locus YER155C, strain BEM2, active compounds read low 1.01 | locus YER167W, strain BCK2, active compounds read low 1.01 | locus YFR010W, strain ubp6, active compounds read low 0.984 | locus YGL078C, strain dbp3, active compounds read low 0.99 | locus YGL086W, strain mad1, active compounds read low 1.01 | locus YGL167C, strain pmr1, active compounds read low 1.02 | locus YGL173C, strain kem1, active compounds read low 1.02 | locus YGL227W, strain vid30, active compounds read low 1.01 | locus YGL240W, strain doc1, active compounds read low 1 | locus YGL248W, strain PDE1, active compounds read low 1 | locus YGL253W, strain hxk2, active compounds read low 1.02 | locus YGR135W, strain pre9, active compounds read low 0.986 | locus YGR252W, strain gcn5, active compounds read low 0.947 | locus YHR013C, strain ard1, active compounds read low 1.04 | locus YHR027C, strain rpn1, active compounds read low 1.03 | locus YHR030C, strain SLT2, active compounds read low 1.01 and 0.978 | locus YHR079C, strain IRE1 (second series), active compounds read low 1 | locus YHR079C, strain IRE1, active compounds read low 0.976 | locus YHR094C, strain hxt1, active compounds read low 0.995 | locus YHR129C, strain ARP1, active compounds read low 1.01 | locus YHR142W, strain chs7, active compounds read low 1.03 | locus YHR200W, strain rpn10, active compounds read low 1 | locus YIL066C, strain RNR3, active compounds read low 1.01 | locus YIL073C, strain SPO22, active compounds read low 1.04 | locus YIL125W, strain kgd1, active compounds read low 0.996 | locus YIR030C, strain dcg1, active compounds read low 1 | locus YJL092W, strain hpr5, active compounds read low 1.02 | locus YJL095W, strain BCK1 (second series), active compounds read low 1.03 | locus YJL095W, strain BCK1, active compounds read low 1.01 and 0.971 | locus YJL115W, strain asf1, active compounds read low 1.01 | locus YJL129C, strain trk1, active compounds read low 1.04 | locus YJL134W, strain LCB3, active compounds read low 1.01 | locus YJL154C, strain vps35, active compounds read low 1.01 | locus YJL164C, strain tpk1, active compounds read low 1.01 | locus YJL166W, strain qcr8, active compounds read low 1.01 | locus YJL168C, strain set2, active compounds read low 0.993 | locus YJL187C, strain SWE1 (second series), active compounds read low 1 | locus YJL187C, strain SWE1, active compounds read low 1.01 | locus YJR043C, strain POL32, active compounds read low 1.02 | locus YJR066W, strain TOR1, active compounds read low 0.931 | locus YKL009W, strain mrt4, active compounds read low 1.01 | locus YKL068W, active compounds read low 0.997 | locus YKL085W, strain MDH1 (second series), active compounds read low 1 | locus YKL085W, strain MDH1, active compounds read low 1 | locus YKL160W, strain elf1, active compounds read low 1.04 | locus YKR001C, strain vps1, active compounds read low 0.997 | locus YKR026C, strain gcn3, active compounds read low 1 | locus YKR091W, strain srl3, active compounds read low 1.01 | locus YLL001W, strain dnm1, active compounds read low 1.01 | locus YLL026W, active compounds read low 1.01 | locus YLL041C, strain sdh2, active compounds read low 1.03 | locus YLR027C, strain aat2, active compounds read low 1.02 | locus YLR039C, strain RIC1, active compounds read low 1.02 | locus YLR058C, strain SHM2, active compounds read low 0.996 | locus YLR102C, strain apc9, active compounds read low 0.995 | locus YLR113W, strain HOG1, active compounds read low 0.992 | locus YLR221C, strain rsa3, active compounds read low 0.985 | locus YLR258W, strain gsy2, active compounds read low 1.03 | locus YLR262C, strain YPT6 (second series), active compounds read low 1 | locus YLR262C, strain YPT6, active compounds read low 1.04 | locus YLR268W, strain sec22, active compounds read low 0.998 | locus YLR320W, strain mms22, active compounds read low 1 | locus YLR330W, strain CHS5, active compounds read low 1.01 | locus YLR342W, strain FKS1 (second series), active compounds read low 0.998 | locus YLR342W, strain FKS1, active compounds read low 1.02 | locus YLR357W, strain rsc2, active compounds read low 1.03 | locus YLR370C, strain arc18, active compounds read low 1.02 | locus YLR371W, strain rom2, active compounds read low 0.994 | locus YLR384C, strain iki3, active compounds read low 1.02 | locus YLR418C, strain cdc73, active compounds read low 0.994 | locus YML016C, strain PPZ1, active compounds read low 1 | locus YML032C, strain rad52, active compounds read low 1 | locus YML120C, strain ndi1, active compounds read low 1 | locus YML124C, strain tub3, active compounds read low 0.998 | locus YMR058W, strain fet3, active compounds read low 1.03 | locus YMR078C, strain ctf18, active compounds read low 1 | locus YMR125W, strain sto1, active compounds read low 1.03 | locus YMR129W, active compounds read low 1.02 | locus YMR205C, strain PFK2, active compounds read low 1.03 | locus YMR223W, strain ubp8, active compounds read low 0.98 | locus YMR231W, strain pep5, active compounds read low 1.02 | [2] 0.984 | locus YNL067W, strain RPL9B, active compounds read low 1.01 | locus YNL071W, strain lat1, active compounds read low 1 | locus YNL183C, strain NPR1, active compounds read low 0.954 | locus YNL209W, strain ssb2, active compounds read low 1.02 | locus YNL233W, strain BNI4, active compounds read low 1 | locus YNL248C, strain rpa49, active compounds read low 1.03 | locus YNL250W, strain rad50, active compounds read low 0.982 | locus YNL271C, strain bni1, active compounds read low 0.993 | locus YNL298W, strain CLA4, active compounds read low 0.995 | locus YNL307C, strain MCK1, active compounds read low 1 | locus YNL322C, strain KRE1 (second series), active compounds read low 1.04 | locus YNR049C, strain mso1, active compounds read low 1.02 | locus YNR052C, strain pop2, active compounds read low 0.996 | locus YOL012C, strain htz1 0.732 | locus YOL147C, strain pex11, active compounds read low 0.992 | locus YOR001W, strain rrp6, active compounds read low 0.986 | locus YOR061W, strain CKA2, active compounds read low 1.01 | locus YOR069W, strain VPS5, active compounds read low 1.01 | locus YOR070C, strain gyp1, active compounds read low 1.03 | locus YOR080W, strain dia2, active compounds read low 1.02 | locus YOR083W, strain WHI5, active compounds read low 1.05 | locus YOR106W, strain vam3, active compounds read low 1.05 | locus YOR136W, strain idh2, active compounds read low 0.994 | locus YOR144C, strain elg1, active compounds read low 0.997 | locus YOR184W, strain ser1, active compounds read low 1 | locus YOR231W, strain MKK1, active compounds read low 0.992 | locus YOR265W, strain rbl2, active compounds read low 1 | locus YOR270C, strain vph1, active compounds read low 1.03 | locus YOR290C, strain snf2, active compounds read low 1.06 | locus YOR316C, strain cot1, active compounds read low 0.995 | locus YPL051W, strain arl3, active compounds read low 1 | [3] 1 | locus YPL078C, strain atp4, active compounds read low 1.04 | locus YPL106C, strain sse1, active compounds read low 1.04 | locus YPL240C, strain hsp82, active compounds read low 1.01 | [4] 1.01 | locus YPL256C, strain CLN2, active compounds read low 0.968 | locus YPR119W, strain clb2, active compounds read low 0.999 | locus YPR141C, strain kar3, active compounds read low 1.01 | locus YPR163C, strain tif3, active compounds read low 1 | locus YPR167C, strain met16, active compounds read low 1 | strain wtn01, active compounds read low 0.997

C[C@]12CCC(=O)C=C1CC[C@@H]1[C@@H]2[C@@H](O)C[C@@]2(C)[C@H]1CC[C@]2(O)C(=O)COC(=O)CCC(=O)O
inactive: [6] 1 | [7] 1 | [8] 0.982 | locus YGR078C, strain PAC10, active compounds read low 1.01 | [9] 1.01 | [10] 1.01 | [11] 0.994 | [12] 0.996 | [13] 0.972 | [4] 0.999
active: [5] 1.11 [resistant]

C[C@]12Cc3cn4c(nc3C=C1CCC1C2CC[C@@]2(C)[C@H]1CC[C@@]2(O)C#N)nc1ccccc14 (stereo not given in full)
active: [5] 0.88 | [8] 0.264 | locus YNL153C, strain GIM3, active compounds read low 0.63 | [9] 0.229 | [11] 0.799 | [13] 0.852
inactive: [6] 0.99 | [1] 1 | [7] 0.975 | locus YGR229C, strain SMI1, active compounds read low 0.937 | locus YJR075W, strain HOC1, active compounds read low 0.963 | [2] 0.936 | [10] 0.911 | [12] 0.938 | [3] 0.966 | [4] 0.996
